Measurements: ChEMBL document CHEMBL3988442, “University of Dundee, Small-Polar-MMV Screening Library” (2021)

Each compound was assayed against AMP-activated protein kinase, AMPK (Homo sapiens) (UniProt P54646+O43741+P54619+Q9UGJ0+Q9Y478+Q13131+Q9UGI9) (assay: AMP-dependent Kinase enzyme assay. An in vitro enzyme assay that detects ADP turnover that is directly proportional to AMPK activity. This uses naive AMPK that is activated during the assay with MK-8722). Conditions: 30 µM.
Format: functional
Design: scale not given: direction of the effect not stated beside the values

| Structure (SMILES) | Percent Effect |
| --- | --- |
| O=C(Cc1nc(-c2ccncc2)n[nH]1)N1CCOCC1 | 7.55% |
| CCSc1cc(C(=O)N(CC(F)F)C(C)C)ccn1 | 2.16% |
| COc1cccc(S(=O)(=O)N2CCCCC2CCN2CCOCC2)c1 (centres undefined) | 39.4% |
| Cc1cc(CNC(=O)NCCC(=O)N2CCCc3ccccc32)no1 | -5.1% |
| O=C(O)CCn1ccc2c(nnc3c(-c4ccc(F)cc4)cnn32)c1=O | 18.8% |
| O=C(Cc1ccsc1)N1CCC[C@@H]1Cn1c(=O)oc2ccccc21 | 28.3% |
| Fc1ccc(N2CCCN(c3ccc(Cn4ccnc4)cn3)CC2)cc1 | -3.34% |
| c1cn(-c2nccnc2C2CCCN(C3CCOCC3)C2)cn1 (centres undefined) | 10.1% |
| O=C(Cn1cc(Cl)cn1)N1CCNC1=O | -8.6% |
| NC(=O)c1ccc(NC2CCOC3(CCCC3)C2)nn1 (centres undefined) | 0.506% |
| Cc1ccnc2c1NC(=O)CN2C(=O)CCc1ccccc1 | -1.93% |
| N#Cc1cccc(N2CCC(CO)(CCc3ccccc3)CC2)n1 | 3.06% |
| O=C(CCCN1CCCCC1)NC(C(=O)O)c1ccc(Cl)cc1 (centres undefined) | 6.04% |
| CCN(CC)S(=O)(=O)NCC1COc2ccccc2O1 (centres undefined) | 8.6% |
| Cc1cc(-c2cnc(N3CCC(C(N)=O)CC3)nc2C(C)C)on1 | 21.5% |
| CCc1cc(NCCCc2nc(C)no2)nc(-c2ccncc2)n1 | -1.39% |
| COCCN(C)C(=O)NCCc1coc(-c2ccc(C)cc2)n1 | -3.83% |
| Cc1nn(C)c(C)c1S(=O)(=O)NCC1(C(N)=O)CCOCC1 | 0.589% |
| Cc1ccccc1CCC(=O)N1CCc2ncnc(NCCO)c2CC1 | 0.622% |
| Cc1noc(C2CCN(Cn3cc(Br)cn3)CC2)n1 | 18.3% |

| Structure (SMILES) | Percent Effect |
| --- | --- |
| CNC(=O)c1cn2cc(-c3ccccc3Cl)n(CC=C(C)C)c(=O)c2n1 | 3.23% |
| CCc1nnc(CS(=O)(=O)c2ccc(C)c(C)c2)n1C | 9.9% |
| CC(=O)N[C@H]1CCO[C@@H](c2cccc(NC(=O)c3cccc(F)c3)c2)C1 | 6.73% |
| COc1ccccc1CC(=O)N(C)Cc1cc(C)on1 | -2.06% |
| CC1(C)Cc2nc(C(C)(C)C)ncc2C(NC(=O)C2(N)CC2)C1 (centres undefined) | -16.9% |
| Cc1ccc(-c2noc(C3CCN3C(=O)c3ccc(=O)[nH]n3)n2)s1 (centres undefined) | 19.2% |
| CSc1ccc(CNC2CCCc3c2cnn3C)cc1 (centres undefined) | 7.44% |
| COCCCN1CC2(CCN(C(=O)c3ncc(F)cc3F)CC2)CC1=O | -0.49% |
| CCc1cnc(CNC(=O)NCCCO)s1 | 9.14% |
| O=C(CCn1ccnc1)N1CC[C@H](Oc2ccc(F)cc2)[C@@H](O)CC1 | 20.9% |
| NC(=O)c1cc2c(nc1CC1CCCCO1)CCC2 (centres undefined) | -4.87% |
| Cc1csc(CCNC(=O)N2CCC(NC(=O)OC(C)(C)C)CC2)n1 | -1.4% |
| CSC1(CNC(=O)N(C)Cc2sccc2C)CCOCC1 | -7.94% |
| CC(C)OCCN1CCC(Nc2ncc(Br)cn2)CC1 | 10.5% |
| O=C(NCC(O)Cc1ccccc1)c1ccc2[nH]c(=O)[nH]c2c1 (centres undefined) | 11.7% |
| Cc1cc(C(=O)NCCN2CCCC(C)C2)nn1C(C)(C)C (centres undefined) | -4.71% |
| CC(NC(=O)NC1CCN(Cc2ccncc2)CC1)c1cccc(F)c1 (centres undefined) | 1.09% |
| Cc1cc(NC(=O)Cn2ccc(=O)c3ccccc32)[nH]n1 | -3.42% |
| Fc1ccc(C2(c3noc(CCN4CCCCO4)n3)CCOC2)cc1 (centres undefined) | 5.16% |
